# Compound: Nc1ncnc2c1ncn2[C@@H]1O[C@H](COP(=O)(O)OP(=O)(O)OP(=O)(O)O)[C@@H](O)[C@H]1O [adenosine 5'-triphosphate]
# Experiment: log2 fold change of tryptic peptide abundance, ligand vs vehicle (limited proteolysis) (log2 ratio); higher = more trypsin-susceptible (destabilized)
# Settings: ligand concentration: 5 mM; sample: E. coli desalted lysate; replicate design: treated before aliquoting
# Experimental: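 HT-PELSA: desalted E. coli K-12 BW25113 lysate (with 12 mM MgCl2) incubated with 5 mM ATP (pH 7) or water for 30 min at 25 C, then a 4 min trypsin pulse at 22 C. Peptides were quantified by DIA-MS (4 replicates). Value is the peptide log2 fold change (treated/control); negative = stabilized. Scale: negative = ligand-stabilized region.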
# 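Note: lysate desalted by size exclusion to strip endogenous ATP, peptide intensities built from DIA-NN precursor signals, and peptides missing any value discarded before comparison.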
row,Target,log2 fold change
1,"UniProt P15373 (peptide sequence: SHAVLTTESK, peptide start residue: 7)",-0.194
2,"UniProt P45522 (peptide sequence: TLVTLGMHPHQAQR, peptide start residue: 530)",0.604
3,"UniProt P37634 (peptide sequence: HSFHAGNHADVLK, peptide start residue: 6)",-1.17
4,"UniProt P0ABM9 (peptide sequence: DEAQEQQFR, peptide start residue: 27)",0.867
5,"UniProt P45577 (peptide sequence: VAGEMNLSKTQLR, peptide start residue: 46)",0.623
6,"UniProt P77293 (peptide sequence: GILSWVGGK, peptide start residue: 179)",-0.543
7,"UniProt P52598 (peptide sequence: SCVGEAAATMLR, peptide start residue: 151)",-0.421
8,"UniProt P11664 (peptide sequence: GAPETFDVAK, peptide start residue: 101)",-1.46
9,"UniProt P37745 (peptide sequence: WVGVLLSADNK, peptide start residue: 98)",-0.542
10,"UniProt P39342 (peptide sequence: MGPVTEDER, peptide start residue: 387)",-1.06
11,"UniProt P08179 (peptide sequence: MHENAAWLDGQR, peptide start residue: 191)",-0.588
12,"UniProt P00393 (peptide sequence: ISAAAHNELTK, peptide start residue: 228)",-0.559
13,"UniProt P0C0L2 (peptide sequence: GQAHWEGDIKR, peptide start residue: 7)",-0.717
14,"UniProt P23841 (peptide sequence: LNMSQPPLSIHIK, peptide start residue: 31)",-0.876
15,"UniProt P00934 (peptide sequence: LYNLKDHNEQVSFAQAVTQGLGK, peptide start residue: 3)",-1.05
16,"UniProt P02919 (peptide sequence: SIGSLAK, peptide start residue: 507)",0.413
17,"UniProt P10346 (peptide sequence: IAEDGNPQVLIKNPPSQR, peptide start residue: 214)",0.654
18,"UniProt P75767 (peptide sequence: VLSSLSSLGSR, peptide start residue: 24)",-1.19
19,"UniProt P23857 (peptide sequence: ERIATAVPDKNDTVK, peptide start residue: 50)",0.323
20,"UniProt P64610 (peptide sequence: IVTMSLKPQNILCHR, peptide start residue: 126)",-0.974

row,Target,log2 fold change
1,"UniProt P0ADA3 (peptide sequence: IATMGSTGTSSTR, peptide start residue: 346)",0.385
2,"UniProt P37759 (peptide sequence: EQITYVADRPGHDRR, peptide start residue: 289)",-0.709
3,"UniProt P09053 (peptide sequence: ILAEEIERAWAESH, peptide start residue: 404)",-0.817
4,"UniProt P0AA39 (peptide sequence: NILQSGER, peptide start residue: 198)",-0.653
5,"UniProt P22939 (peptide sequence: GLPTCHVK, peptide start residue: 97)",0.252
6,"UniProt P38051 (peptide sequence: QAQQLGEWLMADDKNQR, peptide start residue: 267)",-0.448
7,"UniProt P00490 (peptide sequence: QCNPALAALLDK, peptide start residue: 460)",1.07
8,"UniProt P39310 (peptide sequence: VWHAPDNFR, peptide start residue: 14)",-0.8
9,"UniProt P30855 (peptide sequence: YSQTSAGR, peptide start residue: 888)",0.38
10,"UniProt P36995 (peptide sequence: VTFSIESGAK, peptide start residue: 51)",-0.289
11,"UniProt P31554 (peptide sequence: GNIMWENEFR, peptide start residue: 268)",-0.46
12,"UniProt P37765 (peptide sequence: EIESIIEAGRVSVDGK, peptide start residue: 19)",0.997
13,"UniProt P36566 (peptide sequence: TLSPDYPR, peptide start residue: 179)",-1.28
14,"UniProt P04995 (peptide sequence: TDLGDNAAVPVK, peptide start residue: 288)",0.472
15,"UniProt P08194 (peptide sequence: AEQELTAK, peptide start residue: 235)",-0.739
16,"UniProt P14175 (peptide sequence: YIEQGLSK, peptide start residue: 24)",1.4
17,"UniProt P0ADM4 (peptide sequence: EGTYPGTR, peptide start residue: 32)",-0.36
18,"UniProt P04425 (peptide sequence: GTLIVNKPQSLR, peptide start residue: 109)",-1.9
19,"UniProt P31142 (peptide sequence: GHIPGALNVPWTELVR, peptide start residue: 194)",-0.763
20,"UniProt P0A7D4 (peptide sequence: EMKELEDR, peptide start residue: 83)",-1.78
